The target of assay [1] is Pre-mRNA-processing-splicing factor 8 (UniProt Q6P2Q9). Description: cross-link between two proteins; cross-linking mass spectrometry.
Assay [2] has as its target Thioredoxin-like protein 4A (UniProt P83876). The description is as above.
Assay [3] addresses U5 small nuclear ribonucleoprotein 40 kDa protein (UniProt Q96DI7). Described as above.
Assay [4] concerns the target CD2 antigen cytoplasmic tail-binding protein 2 (UniProt O95400). The assay is described as above.
Assay [5] concerns the target U5 small nuclear ribonucleoprotein TSSC4 (UniProt Q9Y5U2). Description: cross-linking mass spectrometry.

Sequence of U5 small nuclear ribonucleoprotein 40 kDa protein (Q96DI7 whole entry): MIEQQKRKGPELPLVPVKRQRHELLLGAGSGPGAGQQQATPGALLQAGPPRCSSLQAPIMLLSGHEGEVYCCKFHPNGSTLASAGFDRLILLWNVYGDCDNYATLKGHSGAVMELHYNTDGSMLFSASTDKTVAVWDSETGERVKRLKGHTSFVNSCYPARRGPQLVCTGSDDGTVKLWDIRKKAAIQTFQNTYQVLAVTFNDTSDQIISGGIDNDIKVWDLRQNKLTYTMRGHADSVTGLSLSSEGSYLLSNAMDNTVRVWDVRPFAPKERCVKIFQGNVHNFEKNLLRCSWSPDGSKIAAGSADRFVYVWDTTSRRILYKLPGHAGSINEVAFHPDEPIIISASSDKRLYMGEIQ
Sequence of Thioredoxin-like protein 4A (P83876 whole entry): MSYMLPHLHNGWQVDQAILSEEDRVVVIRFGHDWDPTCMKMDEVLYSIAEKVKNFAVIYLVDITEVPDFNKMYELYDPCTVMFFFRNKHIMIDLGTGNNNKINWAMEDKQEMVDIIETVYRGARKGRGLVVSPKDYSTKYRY
Sequence of CD2 antigen cytoplasmic tail-binding protein 2 (O95400 whole entry): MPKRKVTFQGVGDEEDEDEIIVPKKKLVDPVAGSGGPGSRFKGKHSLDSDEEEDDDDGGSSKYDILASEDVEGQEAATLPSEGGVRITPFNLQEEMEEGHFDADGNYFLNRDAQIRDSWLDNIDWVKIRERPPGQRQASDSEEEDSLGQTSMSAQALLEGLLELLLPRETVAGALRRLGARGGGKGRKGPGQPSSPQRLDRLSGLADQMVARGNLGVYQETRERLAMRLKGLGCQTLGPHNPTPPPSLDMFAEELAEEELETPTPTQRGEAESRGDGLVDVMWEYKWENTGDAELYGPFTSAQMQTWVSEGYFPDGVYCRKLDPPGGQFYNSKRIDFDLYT
Sequence of U5 small nuclear ribonucleoprotein TSSC4 (Q9Y5U2 whole entry): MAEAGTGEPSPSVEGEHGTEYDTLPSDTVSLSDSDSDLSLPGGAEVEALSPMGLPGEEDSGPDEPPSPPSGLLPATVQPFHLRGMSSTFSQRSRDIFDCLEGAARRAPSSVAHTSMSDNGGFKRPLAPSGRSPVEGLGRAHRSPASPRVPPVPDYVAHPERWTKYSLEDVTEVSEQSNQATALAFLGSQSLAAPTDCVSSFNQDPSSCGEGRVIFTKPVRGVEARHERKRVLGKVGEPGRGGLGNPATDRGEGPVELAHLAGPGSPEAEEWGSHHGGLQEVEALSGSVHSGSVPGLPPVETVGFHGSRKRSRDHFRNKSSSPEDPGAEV

“CD2 antigen cytoplasmic tail-binding protein 2, O95400”: the “listed as a hit” value in assay [1], in assay [2] and in assay [3] was “yes” in each case.
For Pre-mRNA-processing factor 6, O94906, the “listed as a hit” value in assay [4] and in assay [3] was “yes” each time.
On to “U5 small nuclear ribonucleoprotein 200 kDa helicase, O75643”, for which the “listed as a hit” value in assay [5] is “yes”.

The values above are taken from paper PMC11102862.
